Entries with a potency or affinity are not part of this list. Inconclusive results are not listed. Calls of active or inactive are those of the source. No rule for the calls is given here.
Molecular target: CAAX prenyl protease 1 (Saccharomyces cerevisiae (strain ATCC 204508 / S288c)) (UniProt P47154)
Test: Ste24 protease inhibitors, dose response, biochemical, S. cerevisiae, plate reader, cherry-pick (AID 488815)
Details: yeast Ste24 protease activity; series mostly up to 10 µM

CAAX prenyl protease 1 (Saccharomyces cerevisiae (strain ATCC 204508 / S288c)), sequence (P47154 whole entry, looked up): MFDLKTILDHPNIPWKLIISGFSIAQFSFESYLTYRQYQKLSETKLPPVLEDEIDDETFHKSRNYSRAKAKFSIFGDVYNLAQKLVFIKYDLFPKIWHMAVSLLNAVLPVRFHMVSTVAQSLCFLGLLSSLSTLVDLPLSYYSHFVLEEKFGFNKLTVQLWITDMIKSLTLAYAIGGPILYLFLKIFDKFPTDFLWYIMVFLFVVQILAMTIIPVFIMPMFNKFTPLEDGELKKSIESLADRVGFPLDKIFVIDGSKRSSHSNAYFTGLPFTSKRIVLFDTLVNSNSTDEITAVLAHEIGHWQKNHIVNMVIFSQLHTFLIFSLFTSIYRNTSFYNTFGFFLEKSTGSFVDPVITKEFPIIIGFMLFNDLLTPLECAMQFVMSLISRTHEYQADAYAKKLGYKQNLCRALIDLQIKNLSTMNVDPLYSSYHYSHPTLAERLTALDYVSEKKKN

outcome, inactive:
COc1cc2ccccc2cc1C(=O)N(CCN(C)C)c1nc2ccc(C)cc2s1
COc1ccc(C(=O)/C=C/c2ccc(OC)cc2OC)c(O)c1
O=C(Nc1ccccc1-c1nc2ccccc2[nH]1)c1ccc(N2C(=O)CCC2=O)cc1
Cc1cccc2sc(N(CCN(C)C)C(=O)c3ccc4ccccc4c3)nc12
COC(C/C=C/[C@@H](O)[C@H](C)OCc1ccccc1)OC
Cc1nc(SC(C(=O)c2ccccc2)c2ccccc2)nc2ccccc12 (stereo unspecified)
O=C(CN(C1CCCCC1)C1CCCCC1)N1CCc2ccccc2C1
CC1CCc2c(sc(NC(=O)COC(=O)c3ccccc3NCc3ccco3)c2C#N)C1 (stereo unspecified)
CCCCNC(=S)NNC(=O)CCn1cc(C)cn1
O=C(c1cc(-c2ccccc2)nc2ccccc12)N1CCN(c2ccccn2)CC1
CCOC(=O)c1ccc(NC(=O)N2CCN(Cc3ccccc3)CC2)cc1
CCOc1ccc(-c2c(C(=O)N/N=C/c3cccs3)nnn2-c2nonc2N)cc1
O=C(Nc1ccc(F)cc1)Oc1ccccc1N1CCOCC1
CCO[C@@H]1OC(C(=O)N2CCN(Cc3ccccc3)CC2)=C[C@H](c2ccccc2)[C@H]1CCCO
CC(C)CNC(=O)COc1cccc(C(=O)NCc2ccccc2)c1
CCCCCCCCNC(C)C(O)c1ccc(SC(C)C)cc1 (stereo unspecified)
O=C(O)CCCC[C@@H]1SC[C@@H]2NC(=O)N[C@@H]21
C/C(Cl)=C\Cn1c(O)c(N=NC(N)=S)c2cc(Br)ccc21
CCOC(=O)c1cc(-c2ccccc2)sc1NC(=O)C(C)Sc1nnnn1C (stereo unspecified)
CCn1cc(/C=C(\NC(=O)c2ccccc2F)C(=O)N2CCOCC2)c2ccccc21
C=C(C)C1(O)OC(=O)C=C1OC (stereo unspecified)

From PubChem BioAssay AID488815 (Broad Institute, 2010)
